Data as given in PubChem BioAssay AID651965 (National Center for Advancing Translational Sciences (NCATS), 2013).
Screen size: about 340,000 compounds; about 6,400 (1.9%) were called active. Roughly 4% stayed inconclusive and do not appear here. The call rests on the fitted dose curve; in most records, active means well fitted falling curve with a large enough effect; inconclusive means small, poorly fitted or top-dose-only effect; inactive means no such curve, though single readings can be large or run the other way. What follows is part of a selection rich in actives, with near analogues and random picks from the rest.

Biological target: ATP-dependent Clp protease proteolytic subunit (Bacillus subtilis (strain 168)) (UniProt P80244)
Sequence (P80244 whole entry, looked up): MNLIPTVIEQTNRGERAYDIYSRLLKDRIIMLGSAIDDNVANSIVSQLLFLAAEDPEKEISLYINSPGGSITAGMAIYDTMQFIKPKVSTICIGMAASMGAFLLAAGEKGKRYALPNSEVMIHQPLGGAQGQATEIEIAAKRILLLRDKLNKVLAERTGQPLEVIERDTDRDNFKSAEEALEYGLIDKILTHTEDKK
Assay: qHTS Assay for Activators of ClpP; further: the source files actives as falling curves though it sought activators and does not explain the sign; nearly all actives have a fitted effect of over 65% in size
Conditions: purified B. subtilis ClpP, FRET peptide cleavage, 20 min; series mostly up to 57.5 µM
Outline: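 Buffer: 100 mM Tris/HCl pH8, 100 mM KCl, 0.05% low protease BSA, 2.5% glycerol, 0.01% Tween-20. ClpP 10 microg/mL final; 20 min RT; delta FRET normalized to ADEP and DMSO controls.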
Potency means the concentration at half of the fitted maximal effect.

Potency, active:
COc1ccc(-c2ccnc(SCC(=O)N3CCOCC3)n2)cc1 15.8 µM
COc1ccc(-c2nc(SCC(=O)N3CCOCC3)n[nH]2)cc1 15.8 µM
CC(C)C(=O)N1CCN(c2nc(-c3ccccc3)c3c(c2C#N)CC(C)(C)OC3)CC1 28.2 µM
Cc1c(C)n(Cc2ccc(Cl)cc2)c2ccc(C(=O)NCCc3ccc(S(N)(=O)=O)cc3)cc12 14.1 µM
COc1ccc2nc(/N=C(\N)NC(=O)Nc3ccccc3)nc(C)c2c1 14.1 µM
O=C(O)c1ccc(CSc2nc3cccnc3n2Cc2cccc(F)c2)cc1 31.6 µM

Potency, inactive:
Cc1ccc2c(CN3CCN(S(=O)(=O)c4ccccc4C(F)(F)F)CC3)cc(=O)oc2c1
CCn1c2ccccc2c2cc(NC(=O)COc3ccc(C)cc3C)ccc21
O=C(CCCn1c(=O)[nH]c2cc(Cl)ccc2c1=O)NCCN1CCN(c2ccccc2)CC1
C/C(CC(=O)Nc1ccc(N(C)C)cc1)=N\NC(=O)c1ccccc1F
CCc1ccc(NC(=O)c2cc3c(=O)n(Cc4cccnc4)ccc3nc2C)cc1
C(=Nc1ccc(/C=C/c2ccnc3ccccc23)cc1)Nc1ccc(/C=C/c2ccnc3ccccc23)cc1
O=C(CCC1N=C2c3ccccc3N=C(SCc3ccccc3F)N2C1=O)NCCc1ccccc1 (stereo unspecified)
O=C(NNc1nc(N2CCCC2)nc(N2CCCC2)n1)c1ccccc1
CCc1ccc(-c2cc3c(=O)n(CC(=O)NCCCN4CCN(Cc5ccccc5)CC4)nc(C)n3n2)cc1
CCC(C)n1[nH]c(=O)c2c(C)cc(C)nc21 (stereo unspecified)
Cc1cc2[nH]ncc2cc1NC(=S)NC(=O)c1ccccc1
CCC(=O)N1CCCC1(C)C(=O)Nc1ccc2c(c1)CCN2C(C)=O (stereo unspecified)
O=C(Nc1ccc(Cl)cc1)c1cnn2c1NC(=C1CC1)C=C2C(F)F
COc1cccc(CNC(=O)[C@@H]2CCCN2C(=O)[C@@H]2CCCN2C(=O)c2ccccc2)c1
CC(C)NC(=O)C1(C)CCCCCN1C(=O)c1ccc(-c2ccccc2)cc1 (stereo unspecified)
CCOc1ccc(C(=O)NC2CCN(S(=O)(=O)CC)CC2)cc1
N#Cc1nc(COc2ccc(Cl)cc2)oc1N1CCCC1
C=CCC[C@@H](CCCCC)OC(=O)/C=C/[C@@H](O)[C@H](O)C[C@H](O)CC=C
C[C@@H]1Cn2cnc(C(=O)Nc3ccc(CNC(=O)OC(C)(C)C)cc3)c2C(=O)N1
O=S(=O)(c1ccc(Br)cc1)c1nnn2c1nc(NC1CCCCCC1)c1sccc12
